Akt phos inh: inhibitors of Akt phosphorylation; AID 651550; actives 0.32% (n = 360,000); Neuro2A IGF-stimulated pAkt S473 HTRF, 20 min; stronger effect = lower value; activity change, % for hits at 50 µM; in the data active = activity change below about -80%; inconclusive = mostly about -51% to -80%; note: % is set by controls: 0 for no effect and ±100 for the full control effect
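Neuro2A cells in DMEM with 0.5% FBS, overnight at 37 deg C, given compound at single 50 µM final, then IGF (6 nM final) for 20 min at 37 deg C. Lysed; phospho-Akt Ser473 by HTRF after 24 h, 665/615 ratio.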
gsp ag: activates gsp, the McCune-Albright syndrome mutation; gsp mutant cells, cAMP HTRF, 30 min; Potency, µM (series often up to 76.9 µM), without a hit: at the highest dose activation (cAMP increase), hits mostly activators; actives 0.13% (n = 340,000); AID 624287; active = well fitted activation curve with a large enough effect; inconclusive = small, poorly fitted or top-dose-only effect, or another doubt; inactive = no such curve, though single readings can be large or run the other way; cell line not stated here;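 note: phosphodiesterase inhibitor Ro 20-1724 added with compounds to block cAMP breakdown; potency is the fitted concentration of half-maximal effect; nearly all actives have a fitted effect of over 60% in size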
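Cells stably selected in G418 were plated at 2000/well, grown 16-24 hr, then given compounds in DMSO with the PDE inhibitor […] (300 uM solution added) for 30 min at 37C; cAMP was read by HTRF.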
KCNH2 3.1 inh: blocks the human KCNH2 3.1 channel isoform; U2OS KCNH2 3.1, thallium flux FluxOr; stronger effect = lower value; activity change, % (tested at about 1.8 µM); actives 0.95% (n = 340,000); AID 720553;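 active = maximum activity change below -70%; inconclusive = maximum activity change from -70% to -50%; inactive = maximum activity change above -50%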;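 note: thallium influx rate constant from kinetic fluorescence after stimulation buffer; % is set by controls: 0 for no effect and ±100 for the full control effect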
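Steps: virus added to U2OS suspension (4 h, RT, dark); medium with 10% FBS added, cells plated, 37 C overnight; FluxOr/Red40 loading buffer 45 min RT; stimulation buffer, 2 min kinetic read; rate constant normalized.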
gsp antag: gsp mutant antagonism; gsp-mutant cells, cAMP HTRF, 30 min; Potency, µM (top dose mostly 76.9 µM), without a hit: at the top dose activity change, negative = inhibition, most hits filed as inhibitors; actives 0.4% (n = 340,000); AID 624288; calls by dose curve; cell line not stated here;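 note: intracellular cAMP measured with PDE inhibitor Ro 20-1724 present during compound exposure; potency is the fitted concentration of half-maximal effect; % is set by controls: 0 for no effect and ±100 for the full control effect; nearly all actives have a fitted effect of over 65% in size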
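Cells, 2000/well, grown 16–24 h in DMEM 10% FBS with 0.5 mg/ml G418, then compounds plus […] (300 uM addition stock), 30 min at 37C. cAMP read by HTRF (cAMP-d2 and anti-cAMP antibody-K in lysis buffer) after 30 min RT.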
hERG WT inh: inhibitors of human wildtype KCNH2 potassium channel; Q12809; U2OS, BacMam KCNH2, thallium flux FluxOr; stronger effect = lower value; activity change, % at 1.84 µM; actives 0.37% (n = 340,000);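 active = maximum activity change below -70%; inconclusive = maximum activity change between -70% and -50%; inactive = maximum activity change above -50%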; note: % is set by controls: 0 for no effect and ±100 for the full control effect
Target sequence (Q12809 whole entry, looked up): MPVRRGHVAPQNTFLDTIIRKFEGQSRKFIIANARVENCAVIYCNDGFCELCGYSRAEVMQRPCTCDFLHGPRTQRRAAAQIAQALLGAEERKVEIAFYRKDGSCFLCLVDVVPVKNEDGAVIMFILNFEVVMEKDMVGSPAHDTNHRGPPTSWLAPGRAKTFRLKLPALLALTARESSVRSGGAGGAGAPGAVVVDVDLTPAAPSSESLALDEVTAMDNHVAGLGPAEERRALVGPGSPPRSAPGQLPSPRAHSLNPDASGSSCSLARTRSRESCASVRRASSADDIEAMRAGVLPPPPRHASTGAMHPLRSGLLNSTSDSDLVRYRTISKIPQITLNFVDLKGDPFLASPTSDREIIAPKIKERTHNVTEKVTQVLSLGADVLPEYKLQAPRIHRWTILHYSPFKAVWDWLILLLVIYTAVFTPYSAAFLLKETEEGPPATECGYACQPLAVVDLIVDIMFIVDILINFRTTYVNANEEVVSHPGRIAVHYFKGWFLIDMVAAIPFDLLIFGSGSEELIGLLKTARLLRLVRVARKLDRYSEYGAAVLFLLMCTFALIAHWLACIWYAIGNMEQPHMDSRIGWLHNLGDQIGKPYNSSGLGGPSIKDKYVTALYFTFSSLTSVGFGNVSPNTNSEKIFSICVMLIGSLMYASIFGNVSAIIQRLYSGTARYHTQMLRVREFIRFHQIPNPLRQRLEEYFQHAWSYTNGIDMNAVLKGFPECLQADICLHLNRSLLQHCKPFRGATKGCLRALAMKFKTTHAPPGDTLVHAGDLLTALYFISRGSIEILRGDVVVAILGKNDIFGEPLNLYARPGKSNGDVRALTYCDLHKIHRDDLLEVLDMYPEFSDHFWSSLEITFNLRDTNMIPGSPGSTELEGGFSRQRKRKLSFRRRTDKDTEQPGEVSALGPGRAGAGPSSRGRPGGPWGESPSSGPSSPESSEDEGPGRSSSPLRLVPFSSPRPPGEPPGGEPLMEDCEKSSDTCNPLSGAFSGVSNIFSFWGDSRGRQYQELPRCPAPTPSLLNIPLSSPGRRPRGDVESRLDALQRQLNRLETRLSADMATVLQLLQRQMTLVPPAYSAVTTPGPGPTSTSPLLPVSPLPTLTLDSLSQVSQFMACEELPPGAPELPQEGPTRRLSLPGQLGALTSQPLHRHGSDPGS
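U2OS cells were transduced with wild-type KCNH2 virus (2.03 x 10^8 / mL) for 4 h at room temperature, then cultured overnight at 37 C. Thallium flux was read with FluxOr dye. Rate constants were normalized to DMSO controls.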
Glioma ERSR ind: inducers of ER stress response in human glioma cells; actives 0.02% (n = 420,000); U87-MG GRP78 promoter luciferase reporter, 16 h; AID 602332; Potency, µM, without a hit: top-dose activation, most hits filed as activators; active = well fitted activation curve with a large enough effect; inconclusive = small, poorly fitted or top-dose-only effect; inactive = no such curve, though single readings can be large or run the other way; note: potency is the fitted concentration of half-maximal effect; series mostly up to about 76 µM; % of control where 0% means no effect; nearly all actives have a fitted effect of over 35% in size
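ERSR induction read as luciferase luminescence (Bright-Glo, 10 min at room temperature) in stably transfected human U87-MG glioma cells exposed to compounds for 16 h, using GRP78 as sensor.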
* marks the source's active call; other numbers are inactive results; i = inactive; ? = inconclusive; / = no result given; [ ] = remark or other dose. Most compounds without a hit are left out; they make up all but 1.6% or so of the library.

SMILES | Akt phos inh | gsp ag | KCNH2 3.1 inh | gsp antag | hERG WT inh | Glioma ERSR ind
O=[N+]([O-])c1cccc2[nH]cnc12 | / | / | / | / | / | -1%
[2H]c1c([2H])c([2H])c2c([nH]c(=S)n2C2CCN(CCCC(=O)c3ccc(F)cc3)CC2)c1[2H] | / | / | / | / | / | -4%
O=C1C(=O)N(c2ccccn2)C(c2cccc(F)c2)/C1=C(/O)c1ccccc1 (stereo not given) | i | 14% | -102* | 15% | 3 | -3%
CC(C)Oc1ccc(CCNC(=O)C2CCC(=O)N(C3CCCCCC3)C2)cc1 (stereo not given) | i | ? | 3 | -1% | -1 | 1%
CCc1cc(C(=O)NCc2c(C)ncc3c2CCN(C(=O)C2=CCCC2)C3)no1 | / | / | / | / | / | -4%
COC(=O)c1cccc(C(=O)NCc2nc(-c3ccccc3NC(C)=O)oc2C)c1 | / | / | / | / | / | -2%
COc1ccc(C2NC(=S)NC(C)=C2C(=O)c2ccccc2)cc1OC (stereo not given) | i | 4% | 3 | 20% | 1 | -1%
CCC(COC(=O)Nc1cccc(C)c1C)NC(=O)OCC(C)C (stereo not given) | i | -49% | 15 | -4% | -24 | -5%
O=C(Nc1ccc(F)cc1F)N1CCCN(c2ccc([N+](=O)[O-])cn2)CC1 | i | -4%[15.4 µM] | -1 | 8% | -3 | -5%
CNC(=O)[C@@H]1C[C@@H](NCc2cccc(Oc3ccccc3)c2)CN1C(C)C | / | / | / | / | / | -2%
COC(=O)[C@H]1C2CC3c4[nH]c5ccccc5c4CCN3CC2CC[C@@H]1O (stereo not given in full) | / | / | / | / | / | -4%
CCC1CN(Cc2cn[nH]c2-c2ccc(OC)cc2)Cc2cc(OC)ccc2O1 (stereo not given) | / | / | / | / | / | -2%
Cc1ccc(CN2CCC(c3nc4ccc(Cl)cc4[nH]3)CC2)cc1 | i | -1% | -93* | 2% | -132* | -1%
NNC(=O)c1cccn(Cc2ccc(Cl)cc2Cl)c1=O | i | 12% | -6 | -12% | -88* | -1%
CC(=O)NS(=O)(=O)c1ccc(NC(=O)c2ccc(NC(=O)c3cccs3)cc2)cc1 | i | 20% | -163* | -6% | -228* | -2%
CCC1CN(CCNC(=O)c2scc3c2OCCO3)Cc2cc(OC)ccc2O1 (stereo not given) | / | / | / | / | / | -6%
CC(C)Cn1c(SCC(=O)c2c(N)n(C)c(=O)n(C)c2=O)nc2ccccc21 | i | 10% | -32 | 9% | -116* | -7%
Cc1cccc(N2CCN(C(=O)c3nn(C)c4c3CS(=O)(=O)c3ccccc3-4)CC2C)c1 (stereo not given) | i | 9% | 7 | 35µM* | 10 | -4%
Cc1c(O)ccc2c(CN3CCN(C/C=C/c4ccccc4)CC3)cc(=O)oc12 | i | -17%[15.4 µM] | -97* | -9% | -75* | -3%
Cc1cc(Br)ccc1OCCCCN1CCCCC1 | i | -2%[15.4 µM] | -89* | 16% | -30 | -6%
CCN(CC)c1ccc(NC(=O)CN2CCN(CC(=O)Nc3ccc(F)cc3)CC2)cc1 | i | 4% | -101* | -2% | -75* | -3%
Cc1ccc(Sc2ccc(NC(=O)c3ccc(S(C)(=O)=O)cc3Cl)cc2)cc1 | i | 32µM* | -35 | 24% | 2 | -2%
O=C(NCCc1ccccc1C(F)(F)F)c1cc(COc2ccccc2)on1 | i | -44% | -111* | / | -18 | -5%
CC1(C)CC(NC(=O)COc2ccc3ccccc3c2)CC(C)(C)N1 | -115%* | -4% | -6 | 3% | 21 | -4%
CCOC(=O)c1c(C)[nH]c(C(=O)OCC(=O)N2CC(C)OC(C)C2)c1C (stereo not given) | -130%* | ? | 6 | 0% | 5 | -4%
SMILES | Akt phos inh | gsp ag | KCNH2 3.1 inh | gsp antag | hERG WT inh | Glioma ERSR ind
COc1ccccc1C1CN(Cc2c(C)nn(C)c2Cl)Cc2ccccc2O1 (stereo not given) | / | / | / | / | / | -5%
C=CCOc1c(Cl)cc(CNCCC)cc1Cl | -91%* | -3% | 2 | 7% | 3 | 6%
CC(C)(C)c1ccc(C(=O)C[n+]2ccc(Cl)c3ccc(Cl)cc32)cc1 | / | / | / | / | / | -5%
COc1ccc(COc2ccc3ccc(=O)oc3c2)cc1 | i | ? | -27 | -2% | 10 | 3%
COc1ccc(C(=O)C2CCCN(Cc3cc(Cl)ccc3O)C2)c(OC)c1 (stereo not given) | i | -35% | -74* | -26% | 18 | -6%
O=C(O)c1ccc2nc(-c3ccco3)c(-c3ccco3)nc2c1 | i | 3.5µM* | -1 | -22% | -3 | -1%
CCn1c(SCc2ccc(C)cc2)nnc1C1CCN(S(=O)(=O)c2ccc(OC)cc2)CC1 | -130%* | -21% | -8 | -22% | 4 | -5%
CC(C)Cn1c(N)c(C(=O)COC(=O)c2cc(F)cc(F)c2)c(=O)n(C)c1=O | i | -12% | -4 | ? | 7 | -1%
CCCn1c(SCCc2ccccc2)nc2c1c(=O)[nH]c(=O)n2C | i | 0% | -37 | -2% | -1 | -5%
O=C(Nc1ccc(F)cc1F)Nc1csc2ccccc12 | i | -2%[15.4 µM] | -6 | -26% | 2 | 4%
O=C(C1=C(O)C(=O)N(CCc2ccccc2)C1c1cccs1)c1ccco1 (stereo not given) | i | 7%[15.4 µM] | -124* | -3% | -1 | -2%
Nc1ccn(C2CO[C@H](CO)O2)c(=O)n1 (stereo not given in full) | / | / | / | / | / | 4%
CC[N+](CC)(CC)c1ccc(/C=C/c2ccnc3ccccc23)cc1 | / | / | / | / | / | -10%
COc1cccc(-c2nnc(SCC(=O)N3CCCc4ccccc43)o2)c1 | i | ? | / | -7% | 0 | -2%
COc1ccc(NC(=O)c2ccc3c(=O)n(-c4ccc(OC)cc4OC)c(=S)[nH]c3c2)cc1 | i | 32%[15.4 µM] | -3 | -90% | 9 | -3%
O=C(CN1CCN(Cc2ccc(Cl)cc2)C1=O)NCCCN1CCN(c2ccc(F)cc2)CC1 | i | ? | -97* | -6% | -116* | 0%
CC(=O)OCC1OC(c2cc(C)cc(C)c2)C=CC1OC(C)=O (stereo not given) | / | / | / | / | / | -1%
COC(=O)c1cccc(NC(=O)Nc2ccc(Cl)c(Cl)c2)c1 | i | -1% | -2 | 35µM* | 13 | -2%
